Screens from PubChem BioAssay.
The list is not random: actives were taken first. Their share in the collection is about 7.8%.
MITF inh: inhibitors of MITF, primary screen, MITF inhibitor project, cell-based, luminescence | TRPM1 promoter luciferase, 24 h | AID 2240, 2010 | hit rate 0.28% among 37,000 | inhibition, % (concentration not given with the values); in the data active = inhibition above about 85%; inconclusive = no clear call, values can overlap the other calls; inactive = below about 68%;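 note: human melanocyte line stably carrying TRPM1 promoter luciferase reporter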
Shh pathway inh: Hedgehog pathway signaling inhibitors, primary screen, luminescence, Shh-LIGHT2 cells, Gli-luciferase. Shh-LIGHT2 Gli-luciferase reporter, 30 h. AID 2313, 2010. inhibition, % (no concentration beside the values). hit rate 2.1% among 22,000;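 active = mean inhibition across valid replicates above about 65%, limit read from the data; inconclusive = mean under the limit, yet half or more replicates past it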;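 note: pathway switched on by Shh-conditioned medium diluted 1 in 25 in low serum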
NOMO-1 viab: NOMO-1 AML cell viability reduction, primary screen, STK33 inhibitor project, CellTiter-Glo luminescence; NOMO-1 AML viability, 72 h; inhibition, % (concentration not given with the values); hit rate 7.5% among 37,000; in the data active = inhibition above about 80%; inconclusive = no clear call, values can overlap the other calls
Hits are given with their value; – = inactive; ? = inconclusive; · = no result shown.

SMILES	MITF inh	Shh pathway inh	NOMO-1 viab
COC1CC(=O)C23C(=O)NC(CC(C)C)C2C(C)C(C)=CC3/C=C(\C)CCC(O)C1O (configuration not stated)	–	–	89
C[C@H](CO)N1C[C@H](C)[C@@H](CN(C)C(=O)NC2CCCCC2)Oc2c(NC(=O)Nc3ccc(C(F)(F)F)cc3)cccc2C1=O	–	–	84.6
COc1cccc(/C=N/O)c1O	–	–	–
Cc1noc(C)c1NC(=O)N(C)C[C@@H]1Oc2ccc(NS(=O)(=O)c3ccc(F)cc3)cc2C(=O)N([C@@H](C)CO)C[C@@H]1C	–	–	–
CC(C)NC(=O)Nc1cccc2c1O[C@H](CN(C)Cc1ccc(Oc3ccccc3)cc1)[C@@H](C)CN([C@H](C)CO)C2=O	–	–	88.8
COC(=O)c1ccccc1NC(=O)c1ccc(NC(=O)C(C)Oc2ccccc2)cc1 (configuration not stated)	–	·	–
C[C@@H]1CN([C@@H](C)CO)C(=O)c2cc(NS(=O)(=O)c3cn(C)cn3)ccc2O[C@H]1CN(C)Cc1ccc(Oc2ccccc2)cc1	–	–	–
C[C@H](CO)N1C[C@H](C)[C@H](CN(C)Cc2ccc(Oc3ccccc3)cc2)Oc2c(NC(=O)Nc3cccc4ccccc34)cccc2C1=O	–	–	122.4
C[C@@H]1CN([C@H](C)CO)C(=O)Cc2cc(NS(=O)(=O)c3ccc(F)cc3)ccc2O[C@@H]1CN(C)Cc1ccc(-c2ccccc2)cc1	–	–	?
C[C@H](CO)N1C[C@H](C)[C@H](CN(C)Cc2ccc(Oc3ccccc3)cc2)Oc2ccc(NC(=O)CCCCCC(=O)Nc3ccccc3N)cc2CC1=O	–	·	140
COC(=O)c1ccc(CSc2n[nH]c(-c3ccccc3OC)n2)o1	–	·	114.4
C[C@@H]1CN([C@H](C)CO)C(=O)c2cccc(NC(=O)c3nc4ccccc4s3)c2O[C@@H]1CN(C)Cc1ccc(Cl)c(Cl)c1	–	–	–
COc1cc(OC)cc(-c2nnc(SCC(=O)Nc3cccc(Cl)c3Cl)o2)c1	–	·	–
C[C@@H]1CN([C@H](C)CO)C(=O)c2cccc(NC(=O)CCCCCC(=O)Nc3ccccc3N)c2O[C@@H]1CN(C)Cc1ccc2c(c1)OCO2	–	·	–
C[C@@H]1CN([C@@H](C)CO)C(=O)c2cc(NC(=O)CCC(F)(F)F)ccc2O[C@@H]1CN(C)Cc1ccc(C(F)(F)F)cc1	–	·	–
CCc1cccc(CC)c1NC(=O)Cn1cnc2sc(C)c(C)c2c1=O	–	·	–
CNC[C@@H]1Oc2ccc(NC(=O)Nc3ccc4c(c3)OCO4)cc2C(=O)N([C@@H](C)CO)C[C@@H]1C	–	–	–
CCOc1ccc(C(=O)c2oc3ccccc3c2NC(=O)c2cc3ccccc3oc2=O)cc1	–	·	–
C[C@H](CO)N1C[C@H](C)[C@H](CN(C)S(=O)(=O)c2ccc(Cl)cc2)Oc2c(NC(=O)Nc3ccc(F)cc3)cccc2C1=O	–	117	93
C[C@H](CO)N1C[C@H](C)[C@H](CN(C)Cc2ccc(Cl)c(Cl)c2)Oc2ccc(NC(=O)CCC(F)(F)F)cc2CC1=O	–	–	–
C[C@@H]1CN([C@@H](C)CO)C(=O)c2cccc(NC(=O)CCCCCC(=O)Nc3ccccc3N)c2O[C@H]1CN(C)C	–	·	–
COC(=O)C(CC(C)C)NS(=O)(=O)c1ccc(-c2nnc(SC)n2C)s1 (configuration not stated)	–	–	119
Cc1noc(C)c1S(=O)(=O)N(C)C[C@H]1Oc2ccc(NC(=O)Nc3ccc(C(F)(F)F)cc3)cc2CC(=O)N([C@@H](C)CO)C[C@H]1C	–	·	91.7
CC(C)NC(=O)N(C)C[C@@H]1Oc2c(NC(=O)CCCCCC(=O)Nc3ccccc3N)cccc2C(=O)N([C@H](C)CO)C[C@H]1C	–	·	–
Cc1nnc(SCC(=O)Nc2ccc(Oc3ccccc3)cc2)[nH]c1=O	–	·	–
SMILES	MITF inh	Shh pathway inh	NOMO-1 viab
C[C@@H]1CN([C@@H](C)CO)C(=O)c2cccc(NC(=O)C3CCOCC3)c2O[C@@H]1CN(C)Cc1ccc(-c2ccccc2)cc1	–	–	–
C[C@H](CO)N1C[C@H](C)[C@@H](CN(C)Cc2ccc3c(c2)OCO3)Oc2c(NC(=O)C3CCCCC3)cccc2C1=O	–	–	–
C[C@@H]1CN([C@H](C)CO)C(=O)Cc2cc(NS(=O)(=O)c3ccccc3)ccc2O[C@@H]1CN(C)S(=O)(=O)c1cccs1	–	–	–
C[C@@H]1CN([C@@H](C)CO)C(=O)c2cc(N(C)C)ccc2O[C@@H]1CN(C)Cc1ccc(Oc2ccccc2)cc1	–	–	89.8
C[C@H]1CN([C@@H](C)CO)C(=O)Cc2cc(NS(=O)(=O)c3ccc(F)cc3)ccc2O[C@@H]1CN(C)Cc1ccc(Oc2ccccc2)cc1	–	–	95.9
O=C(CCn1cnc2ccccc2c1=O)Nc1ccc2c3c(cccc13)CC2	–	·	–
CCNC(=S)N1N=C2c3ccccc3CCC2C1c1ccc(F)cc1 (configuration not stated)	–	·	113
O=C(/C=C/c1ccccc1)CC(=O)/C=C/c1ccccc1	–	–	–
C[C@H]1CN([C@@H](C)CO)C(=O)Cc2cc(NC(=O)CCCCCC(=O)Nc3ccccc3N)ccc2O[C@@H]1CN(C)CC1CC1	–	·	–
C[C@@H]1CN([C@@H](C)CO)C(=O)c2cccc(NS(=O)(=O)c3cccs3)c2O[C@H]1CN(C)S(=O)(=O)c1ccc(F)cc1	–	–	–
COc1cc2nc3occc3c(OC)c2cc1OCC(OC(C)=O)C(C)(C)OC(C)=O (configuration not stated)	–	–	–
C[C@H]1CN([C@@H](C)CO)C(=O)Cc2cc(NC(=O)CCCCCC(=O)Nc3ccccc3N)ccc2O[C@@H]1CN(C)C(=O)Nc1ccccc1	–	·	–
O=C(CS(=O)c1ccccc1[N+](=O)[O-])Nc1cccc(C(F)(F)F)c1 (configuration not stated)	–	·	–
COc1ccc(NC(=O)C2CCCN2S(=O)(=O)c2ccc(F)cc2)cc1 (configuration not stated)	–	·	–
Cc1ccc(S(=O)(=O)N(C)C[C@H]2Oc3c(NC(=O)NC4CCCCC4)cccc3C(=O)N([C@H](C)CO)C[C@@H]2C)cc1	–	–	–
CCOC(=O)CSc1nnc2c(n1)[nH]c1ccccc12	–	·	111
CCOC(=O)C(Cc1ccc(O)cc1)NC(C)=O (configuration not stated)	–	–	–
C[C@H]1CN([C@@H](C)CO)C(=O)Cc2cc(NC(=O)CCCCCC(=O)Nc3ccccc3N)ccc2O[C@H]1CN(C)C	–	·	?
COc1ccc(S(=O)(=O)Nc2cccc3c2O[C@H](CN(C)Cc2ccc(C(F)(F)F)cc2)[C@H](C)CN([C@@H](C)CO)C3=O)cc1	–	–	–
